Data as given in the supplement of paper PMC6555819.

Legend:
Assay in all cases: PBM binding z-score (relative to random genomic background probes); higher = stronger binding; sequences stand for … in GC…GCGATTGACAGCGTAGAATGAAGG
[1] = tested on: FXR:RXRa (NR concentration 270 nM, RXRa partner concentration 90 nM)
In short: (§1)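 Ligand-free nuclear receptor dimers were bound for 1 h to custom Agilent 4×180K protein-binding microarrays. Detection used antibodies against each partner (one per run). Binding z-scores rest on regression-normalized fluorescence, with random background probes as the reference.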

[2] = tested on: LXRa:RXRa (NR concentration 270 nM, RXRa partner concentration 90 nM)
In short: as §1

[3] = tested on: LXRa homodimer (NR concentration 270 nM)
In short: as §1

[4] = tested on: LXRb:RXRa (NR concentration 270 nM, RXRa partner concentration 90 nM)
In short: as §1

[5] = tested on: LXRb homodimer (NR concentration 270 nM)
In short: as §1

[6] = tested on: PPARa:RXRa (NR concentration 270 nM, RXRa partner concentration 90 nM)
In short: as §1

[7] = tested on: PPARg:RXRa (NR concentration 180 nM, RXRa partner concentration 90 nM)
In short: as §1

[8] = tested on: PPARg:RXRa 270nM:90nM, anti-RXR (NR concentration 270 nM, RXRa partner concentration 90 nM)
In short: as §1

[9] = tested on: PPARg:RXRa 30nM:10nM, anti-RXR (NR concentration 30 nM, RXRa partner concentration 10 nM)
In short: as §1

[10] = tested on: PPARg:RXRa 90nM:30nM, anti-RXR (NR concentration 90 nM, RXRa partner concentration 30 nM)
In short: as §1

| Sequence | PBM binding z-score [1] | PBM binding z-score [2] | PBM binding z-score [3] | PBM binding z-score [4] | PBM binding z-score [5] | PBM binding z-score [6] | PBM binding z-score [7] | PBM binding z-score [8] | PBM binding z-score [9] | PBM binding z-score [10] |
| --- | --- | --- | --- | --- | --- | --- | --- | --- | --- | --- |
| GGAACGAGGGCATTCGAGTTTATAGCATGGCGAT | 1.12 | 4.61 | 0.296 | 0.629 | -0.537 | 1.57 | 0.982 | 0.798 | -0.0706 | 0.209 |
| TCATATAGGTAAATGCTAGGTGAAAGCCCGATCT | 0.778 | 0.754 | 0.00437 | 0.675 | -0.102 | 1.4 | 0.799 | 2.27 | 3.75 | 3.05 |
| CAAGACAGGTGAGAAGGTAACTCAGCCTCGATTA | 0.353 | 0.452 | -0.0734 | 0.183 | 0.194 | 0.791 | 0.815 | 0.902 | 0.302 | 0.808 |
| ATCTTTAGGTAAAAGTTCAGTGAATCCCGAGGAT | 0.829 | 1.33 | 1.14 | 0.973 | 1.01 | 4.03 | 6.36 | 7.35 | 6.09 | 7.91 |
| CGTACTAGGTCAAGGACAGTGAATCTCCGCACGC | 3.26 | 2.36 | 0.318 | 1.61 | 0.134 | 3.93 | 6.37 | 5.52 | 2.99 | 4.86 |
| TCTGCTAGGTCAGTTGGTCATCTAACGAGCTGCC | 1.16 | 0.727 | -0.519 | 0.51 | 0.317 | 1.66 | 0.954 | 2.16 | 1.52 | 2.1 |
| ATATGTAGGCTACATCCGGGTCATTCAGGCTATG | 0.976 | 1.54 | 0.0787 | 1.85 | 0.425 | 3.62 | 3.08 | 2.77 | 1.13 | 1.85 |
| AATACAGGGTCATCGTAGCCCAGAGTACGCACAG | 6.98 | 5.87 | 2.36 | 4.47 | 1 | 5.89 | 6.62 | 6.26 | 3.25 | 4.75 |
| ATATGTAGGTTAGCTTGGGTCATTCAGACTAGGC | 2.44 | 5.2 | 0.866 | 2.43 | 0.362 | 3.42 | 3.84 | 3.34 | 1.32 | 2.41 |
| TCTTGTAGTTCAAAGGTTAAGAAAGCCGAAGCCT | 4.09 | 4.39 | 1.23 | 3.51 | 0.628 | 5.16 | 7.14 | 7.29 | 7.28 | 7.39 |
| CCATACGGGTCAAGGTTATAGCACGGGTGGTACG | 5.13 | 3.28 | 0.265 | 2.54 | -0.237 | 4.84 | 4.87 | 4.32 | 1.07 | 3.23 |
| TGAATGAGGATATAAGATCAGGGAACGTTGCAAA | 0.013 | -0.248 | -0.305 | -0.404 | -0.253 | -0.127 | 0.623 | 0.286 | 0.757 | 0.775 |
